Screens as filed in PubChem.
Hits are enriched below; roughly 1.3% of the tested compounds scored in any of these assays.
LmPK inhibitor = qHTS Assay for Inhibitors of Leishmania Mexicana Pyruvate Kinase (LmPK); Q27686; purified LmPK, Kinase-Glo ATP luminescence, 1 h; Potency, µM (top dose mostly 57.5 µM), without a hit: at the top dose activity change, negative = inhibition, usual class: inhibitors; 290,000 tested, 0.37% active; AID 1721, 2009
Target sequence (Q27686 whole entry, looked up): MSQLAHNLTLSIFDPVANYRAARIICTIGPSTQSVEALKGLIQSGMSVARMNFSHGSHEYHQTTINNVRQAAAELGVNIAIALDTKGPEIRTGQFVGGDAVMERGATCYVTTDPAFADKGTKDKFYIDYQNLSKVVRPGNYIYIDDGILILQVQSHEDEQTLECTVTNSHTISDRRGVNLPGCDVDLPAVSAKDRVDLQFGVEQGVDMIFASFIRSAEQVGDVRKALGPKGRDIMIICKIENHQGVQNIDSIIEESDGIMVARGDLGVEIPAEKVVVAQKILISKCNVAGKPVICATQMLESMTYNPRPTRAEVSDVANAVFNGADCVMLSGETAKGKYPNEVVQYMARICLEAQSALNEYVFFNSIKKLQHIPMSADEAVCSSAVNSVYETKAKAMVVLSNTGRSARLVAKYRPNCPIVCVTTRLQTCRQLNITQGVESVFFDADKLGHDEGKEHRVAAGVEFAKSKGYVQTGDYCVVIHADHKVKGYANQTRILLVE
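Kinase-Glo luminescence read after 1 h RT reaction of 0.1 nM LmPK with 0.5 mM PEP and 0.1 mM ADP. Activity scaled between uninhibited and enzyme-free controls.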
AMA1 RON2 block = qHTS for Inhibitors of AMA1-RON; Towards Development of Antimalarial Drug Lead: Primary Screen; Plasmodium falciparum AMA1 (3D7) - RON2 peptide interaction; AlphaScreen AMA1-biotinylated RON2 peptide binding; Potency, µM (top dose mostly 58.2 µM), inactives show at the highest dose activity change, negative = inhibition, hits mostly inhibitors; 360,000 tested, 0.2% active; AID 720542, 2013;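 also: 0% = vehicle wells and -100% = peptide control; nearly all actives have a fitted effect of over 45% in size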
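AMA1 (3D7) with his tag at 25 nM final met compounds first, then biotinylated RON2 peptide at 25 nM; detection used donor plus acceptor beads, 10 µg/mL apiece, read by AlphaScreen after 30 min at room temperature.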
RE007 growth inh = qHTS Assay for Inhibitors of the HIV-1 protein Vpr | S. pombe RE007 Vpr strain, BacTiter-Glo ATP luminescence, 24 h | Potency, µM (doses to about 92.2 µM), for inactives: top-dose activity change, negative = less growth, usual class: inhibitors | 360,000 tested, 0.21% active | AID 651644, 2012; active = well fitted falling curve with a large enough effect; inconclusive = small, poorly fitted or top-dose-only effect; inactive = no such curve, though single readings can be large or run the other way; also: nearly all actives have a fitted effect of over 50% in size
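Fission yeast RE007 carrying one integrated HIV-1 vpr copy, seeded at OD 0.01 in PMG+AL medium with 23 nL pinned compound. Grown 24 h at 30 degrees; viability read by BacTiter-Glo luminescence after 5 min.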
Tb PYK inh = qHTS of Trypanosoma Brucei Inhibitors. 410,000 tested, 0.12% active. TbPYK enzyme, Kinase-Glo Plus ATP luminescence, 45 min. pyruvate kinase (Trypanosoma brucei), Q57TT1. Potency, µM (doses to about 76.8 µM), for inactives: at the top dose activity, negative = inhibition, hits mostly inhibitors; also: nearly all actives have a fitted effect of over 50% in size
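TbPYK + substrate in 50 mM TEA pH 7.2, 100 mM KCl, 10 mM MgCl2, 0.05% BSA, 0.01% Tween-20; cpd pinned; ADP 130 uM final; 45 min RT; Kinase-Glo Plus 10 min; luminescence endpoint.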
VACV mCherry inh = qHTS for Stage-Specific Inhibitors of Vaccinia Orthopoxvirus: mCherry Reporter Primary qHTS. Vaccinia virus mCherry reporter infection, fluorescence. Potency, µM (titrated, usually from 36.5 µM), inactives show at the highest dose activity change, negative = inhibition, hits mostly inhibitors. 310,000 tested, 0.63% active. AID 720579, 2013; calls by dose curve; tested in A549 cells; also: nearly all actives have a fitted effect of over 35% in size
Vaccinia Venus = qHTS for Stage-Specific Inhibitors of Vaccinia Orthopoxvirus: Venus Reporter Primary qHTS; Vaccinia virus Venus reporter expression, fluorescence; Potency, µM (doses to about 36.5 µM), for inactives: at the top dose activity change, negative = inhibition, hits mostly inhibitors; 330,000 tested, 0.46% active; AID 720580, 2013; calls by dose curve; tested in A549 cells; also: nearly all actives have a fitted effect of over 30% in size
Numbers without * were called inactive; [ ] = remark or other dose. Unless noted, calls follow the shape of the dose curve; as a rule, active = well fitted curve in the direction sought with a large enough effect; inconclusive = small, poorly fitted or top-dose-only effect, or another doubt; inactive = no such curve, though single readings can be large; an effect the other way counts as inactive or inconclusive. Unless noted, % is scaled to controls: 0 for no effect and ±100 for the full control effect; potency is read from the fitted curve at half-maximal effect.

Screening COc1ccc(CCNc2ncnc3sc(C(=O)N4CCCCC4)c(C)c23)cc1OC returned VACV mCherry inh -23% and Vaccinia Venus -20%.
Cc1cccc(-n2c(CCn3nc(C)c([N+](=O)[O-])c3C)n[nH]c2=S)c1 was read as LmPK inhibitor inconclusive, AMA1 RON2 block 28%, RE007 growth inh -7%, Tb PYK inh 8.9µM*, VACV mCherry inh 0% and Vaccinia Venus -2%.
COc1ccc(CCN2C(=O)CN(C3CCC(C)CC3)C(=O)C2c2ccc(OC(C)C)c(OC)c2)cc1OC (centres undefined) was read as Tb PYK inh -3%[15.4 µM], VACV mCherry inh -13% and Vaccinia Venus -2%.
For O=C(CSCc1nc2ccccc2[nH]1)Nc1ccc2ccccc2c1 the results were LmPK inhibitor 3%, AMA1 RON2 block -3%, RE007 growth inh 17% and Tb PYK inh 2%.
`O=C(Cn1nc2ccccc2n1)N1CCOc2ccc(CN3CCc4sccc4C3)cc2C1` gave VACV mCherry inh -4% and Vaccinia Venus 6%.
For Fc1ccc(NCc2cn3ccccc3n2)cc1 the results were LmPK inhibitor 11µM*, AMA1 RON2 block -6%, RE007 growth inh 2%, Tb PYK inh 6% and Vaccinia Venus -12%.
Screening C=CC[C@H](c1ccc(F)cc1)N(CC(C)C)S(=O)(=O)C=C returned VACV mCherry inh -51% and Vaccinia Venus -71%.
`COc1cc(/C=N/O)ccc1OCc1ccccc1Cl` gave LmPK inhibitor -6%, AMA1 RON2 block 6%, RE007 growth inh 25%, Tb PYK inh -1%, VACV mCherry inh inactive and Vaccinia Venus -14%.
`Cc1cc(C)c(NC(=O)COC(=O)CSc2ccc(Br)cc2C)c(C)c1` gave LmPK inhibitor 3%, AMA1 RON2 block 7%, Tb PYK inh -8%, VACV mCherry inh -2% and Vaccinia Venus -12%.
O=C(c1cccc(F)c1F)N1CCOc2ccc(CN3CCN(Cc4ccccn4)CC3)cc2C1 was read as VACV mCherry inh -15% and Vaccinia Venus -11%.
`NC(=O)C1CCN(C2CC(=O)N(c3cccc(F)c3)C2=O)CC1` (centres undefined) gave LmPK inhibitor -2%, AMA1 RON2 block 3%, RE007 growth inh 14µM*, Tb PYK inh 3% and Vaccinia Venus -3%.
For Cc1nn(-c2ccccc2)c(C)c1/C=N/n1c(-c2ccccc2Br)n[nH]c1=S the results were LmPK inhibitor 13µM*, AMA1 RON2 block 57%, RE007 growth inh 13%, Tb PYK inh inconclusive, VACV mCherry inh -7% and Vaccinia Venus -16%.
COc1cc(OC)c(C(=O)C=Cc2ccc(OC)c(OC)c2)c(OC)c1 was read as AMA1 RON2 block 0%, RE007 growth inh 5%, Tb PYK inh 3%, VACV mCherry inh 10µM* and Vaccinia Venus inconclusive.
For O=C(OCn1ncc(Cl)c(Cl)c1=O)c1ccccc1Cl the results were LmPK inhibitor -5%, AMA1 RON2 block -9%, RE007 growth inh 45µM* and Tb PYK inh -1%.
For CCCOc1ccc(N2C(=O)CC(N3CCN(c4ccccc4OC)CC3)C2=O)cc1 (centres undefined) the results were LmPK inhibitor 1%, AMA1 RON2 block -10%, RE007 growth inh inconclusive, Tb PYK inh -4%, VACV mCherry inh 1% and Vaccinia Venus 1%.
CC1(C)CC(=O)c2c(oc3cc(O)c(O)cc23)C1 was read as LmPK inhibitor -15%, AMA1 RON2 block 1.6µM*, RE007 growth inh -4% and Tb PYK inh -23%.
CSc1nccc(-c2cc(Cl)c3c(c2)CC(CNC(=O)c2nonc2C)O3)n1 (centres undefined) was read as VACV mCherry inh -2% and Vaccinia Venus -22%.
For Oc1c(CN2CCc3ccccc3C2)cc(Cl)c2cccnc12 the results were LmPK inhibitor 15%, AMA1 RON2 block -68%, RE007 growth inh inconclusive, Tb PYK inh -11%, VACV mCherry inh 2.5µM* and Vaccinia Venus inconclusive.
`O=C(CSc1nc(-c2ccncc2)nn1CC(=O)N1CCCCC1)NC1CCCC1` gave LmPK inhibitor 4%, AMA1 RON2 block 3.8µM*, RE007 growth inh -2%, Tb PYK inh 4%, VACV mCherry inh inactive and Vaccinia Venus -13%.
For Cc1cccc2c(N3CCCC3)nc(CNS(=O)(=O)c3ccccc3Cl)nc12 the results were VACV mCherry inh -6% and Vaccinia Venus 3%.
COc1ccc(OC)c(CN2CCOc3ccc(C(O)c4cccnc4)cc3C2)c1 (centres undefined) was read as VACV mCherry inh -22% and Vaccinia Venus -13%.
Screening COc1ccc(/C(C)=N/N=C(N)N)c(O)c1 returned LmPK inhibitor -2%, AMA1 RON2 block 61%, RE007 growth inh -7%, Tb PYK inh -7%, VACV mCherry inh -5% and Vaccinia Venus -4%.
`CCn1nc(-c2ccccc2C)nc2c(=O)n(C)c(=O)nc1-2` gave VACV mCherry inh 5.6µM* and Vaccinia Venus 6.3µM*.
`COc1cccc(CCNc2ncnc3sc(C(=O)N4CCOCC4)c(C)c23)c1` gave VACV mCherry inh inactive and Vaccinia Venus -15%.
`CN(C(=O)c1ccc(NC(=O)Cc2ccc(NC(=O)C3CCCN(C(=O)CCc4ccccc4)C3)cc2)cc1)C1CCCC1` (centres undefined) gave AMA1 RON2 block 0%, RE007 growth inh 6%, Tb PYK inh 1%, VACV mCherry inh 10µM* and Vaccinia Venus inconclusive.
`O=C(COc1cccc(F)c1)Nc1nc(-c2ccccn2)cs1` gave AMA1 RON2 block 56%, RE007 growth inh inconclusive, Tb PYK inh -29%, VACV mCherry inh 11µM* and Vaccinia Venus inconclusive.
`CN(C)S(=O)(=O)c1ccc(N2CCN(S(=O)(=O)c3ccc(F)cc3)CC2)c(Cl)c1` gave LmPK inhibitor 1%, AMA1 RON2 block 0%, RE007 growth inh 5%, Tb PYK inh 1%, VACV mCherry inh 10µM* and Vaccinia Venus 10µM*.
For C[C@@H]1CCCCO[C@H](CN(C)C(=O)Nc2cccc3ccccc23)[C@@H](C)CN([C@H](C)CO)C(=O)c2cc(N(C)C)ccc2O1 the results were AMA1 RON2 block -5%, RE007 growth inh -38%, Tb PYK inh 11µM*, VACV mCherry inh -15% and Vaccinia Venus -23%.
For CN(CC(=O)O)c1ccc(C=O)cc1 the results were VACV mCherry inh -5% and Vaccinia Venus -21%.
Screening C[C@@H]1C[C@@H]([C@H](O)CC2CC(=O)NC(=O)C2)C(=O)[C@@H](C)C1 returned AMA1 RON2 block 7%, RE007 growth inh -20%, Tb PYK inh -4%, VACV mCherry inh 0.32µM* and Vaccinia Venus 0.28µM*.
